# A number with no mark means an inactive call. Calls follow the shape of the dose curve; as a rule, active = well fitted curve in the direction sought with a large enough effect; inactive = no such curve, though single readings can be large or run the other way.
# Target: L-lactate dehydrogenase B chain (Homo sapiens) (UniProt P07195)
# Experiment: Extended Characterization of HPGD Inhibitors: Counterscreen Against LDHB
# Conditions: LDHB enzyme, diaphorase/resazurin coupled fluorescence; series mostly up to 114 µM; activity, negative = inhibition: at the top concentration
# Source text: The central role of HPGD is to inactivate prostaglandins such as prostaglandin E2 (PGE2) or prostaglandin D2 (PGD2). These prostaglandins are involved in a number of processes, including inflammation, differentiation, and cellular signaling, which makes HPGD an important target for pharmacological intervention. A number of prostaglandins of particular biological interest have been identified as substrates of HPGD. […] Over-production of PGE2 has been reported to promote tumor-associated neovascularization, cell proliferation, and tumor growth. […] In order to further characterize the compounds, we ran them against an LDHB counterscreen. LDHA converts pyruvate to lactate while regenerating NAD+ from NADH. LDHA enzymatic activity is then coupled to the activity of diaphorase, which reversibly catalyzes the reaction of NAD+ to NADH while simultaneously reducing resazurin to the fluorescent resorufin. This change in fluorescence signal (excitation 544 nm; emission, 590 nm) was monitored using the ViewLux CCD imager (Perkin Elmer). Data were normalized against no enzyme control wells and no compound control wells. NIH Chemical Genomics Center [NCGC] NIH Molecular Libraries Probe Centers Network [MLPCN] MLPCN Grant: MH084681 Assay Submitter (PI): Structural Genomics Consortium
# 3 uL of LDHB enzyme in assay buffer are added to plate before 23 nL of compound/control are pinned into the solution. After a 15 min incubation, 1 uL of NADH (60 uM final) and sodium pyruvate (160 uM final) are added, incubated at 8 min at RT before another 1 uL of Diaphorase / Resazurin is added. The plate is read on the ViewLux after a 10 min RT incubation
# Sequence of L-lactate dehydrogenase B chain (Homo sapiens) (P07195 whole entry, looked up): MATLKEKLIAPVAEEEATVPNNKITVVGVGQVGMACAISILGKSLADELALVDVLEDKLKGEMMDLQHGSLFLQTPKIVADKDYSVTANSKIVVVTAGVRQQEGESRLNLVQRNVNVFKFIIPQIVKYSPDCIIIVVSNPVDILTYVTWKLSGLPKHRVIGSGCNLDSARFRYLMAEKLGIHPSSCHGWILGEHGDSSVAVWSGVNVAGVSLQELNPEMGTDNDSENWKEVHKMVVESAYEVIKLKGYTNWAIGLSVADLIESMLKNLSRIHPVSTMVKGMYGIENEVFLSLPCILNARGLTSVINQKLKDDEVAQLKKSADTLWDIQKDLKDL
row,Compound,"activity, negative = inhibition [%]"
1,O=C(c1ccc2c(c1)ncn2-c1cccc(C(F)(F)F)c1)N1CCCCC1,5.8
2,Cc1ccc(-n2c(C)cc(-c3nnc4n3CCCCC4)c2C)cc1,7.15
3,Cc1cc(-c2nnc3n2CCCCC3)c(C)n1-c1ccc(Cl)c(Cl)c1,11
4,Cc1cccc(-n2cnc3cc(C(=O)N4CCCC(C)(C)C4)ccc32)c1,-0.0782
5,O=C(c1ccc2c(c1)ncn2-c1cccc(Cl)c1)N1CCCCC1,11.5
6,COc1ccc(-n2cnc3cc(C(=O)N4CCCCC4)ccc32)cc1,5.92
7,Cc1cc(-c2nnc3n2CCCCC3)c(C)n1-c1cccc(C#N)c1,0.167
8,Cc1cc(-c2nnc3n2CCCCC3)c(C)n1-c1cccc(C(F)(F)F)c1,4.68
9,Cc1cccc(-n2cnc3cc(C(=O)N4CCCC(C(F)(F)F)C4)ccc32)c1 (stereo not given),3.07
10,Cc1cc(-c2nnc3n2CCCCC3)c(C)n1-c1cccc(Cl)c1,1.42

# Source: PubChem BioAssay AID743192 (National Center for Advancing Translational Sciences (NCATS), 2013)
